PubChem BioAssay (NCATS)
Where “and” joins values, the source holds several entries; their conditions need not be identical. Equal values may be shown once. Inconclusive results are not listed. Calls of active or inactive are those of the source. Calls follow the shape of the dose curve; as a rule, active = well fitted inhibition curve with a large enough effect; inconclusive = small, poorly fitted or top-dose-only effect; inactive = flat fitted curve, though single readings scatter.

Assays:
CRL-7250 [1] = assay: Cytotoxic Profiling of Annotated Libraries Using Quantitative High-Throughput Screening (AID 1296008); details: Five cell lines viability, CellTiter-Glo ATP luminescence, 48-72 h; max response: stronger effect = lower value; also: potency is read from the fitted curve at half-maximal effect; as to max response: % is scaled to controls: 0 for no effect and ±100 for the full control effect
Procedure, shortened: (§1)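 Compounds were pin-transferred onto cells and incubated 48 or 72 hr at 37 degree Celsius, 95% humidity. CellTiter-Glo was added, plates sat 10 min at room temperature, then ATP-coupled luminescence was imaged as the viability read-out.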

HEK293 = assay: as above; details: Five cell lines viability, CellTiter-Glo ATP luminescence, 48-72 h; max response: stronger effect = lower value
Procedure, shortened: as §1

HaCat [2] = assay: as above; details: Five cell lines viability, CellTiter-Glo ATP luminescence, 48-72 h; max response: stronger effect = lower value
Procedure, shortened: as §1

KB-3-1 = assay: as above; details: Five cell lines viability, CellTiter-Glo ATP luminescence, 48-72 h; max response: stronger effect = lower value
Procedure, shortened: as §1

NIH3T3 = assay: as above; details: Five cell lines viability, CellTiter-Glo ATP luminescence, 48-72 h; max response: stronger effect = lower value
Procedure, shortened: as §1

N140 = assay: qHTS profiling for inhibitors of Plasmodium falciparum proliferation (AID 504749); also: potency is read from the fitted curve at half-maximal effect; details: P. falciparum in erythrocytes, SYBR Green DNA, 72 h; series mostly up to 28.7 µM
Procedure, shortened: (§2)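 Fluorescence of SYBR Green-bound parasite DNA, read at 485/535 nm, served as the growth measure. Infected erythrocytes were cultured with compound 72 h; artemisinin (0.29 uM) and DMSO wells defined the normalization range.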

P93_24 = assay: as above; details: P. falciparum in erythrocytes, SYBR Green DNA, 72 h; series mostly up to 28.7 µM
Procedure, shortened: as §2

P94_40 = assay: as above; details: P. falciparum in erythrocytes, SYBR Green DNA, 72 h; series mostly up to 28.7 µM
Procedure, shortened: as §2

PAD = assay: as above; details: P. falciparum in erythrocytes, SYBR Green DNA, 72 h; series mostly up to 28.7 µM
Procedure, shortened: as §2

PC15 = assay: as above; details: P. falciparum in erythrocytes, SYBR Green DNA, 72 h; series mostly up to 28.7 µM
Procedure, shortened: as §2

PC26 = assay: as above; details: P. falciparum in erythrocytes, SYBR Green DNA, 72 h; series mostly up to 28.7 µM
Procedure, shortened: as §2

PC49 = assay: as above; details: P. falciparum in erythrocytes, SYBR Green DNA, 72 h; series mostly up to 28.7 µM
Procedure, shortened: as §2

SC27B = assay: as above; details: P. falciparum in erythrocytes, SYBR Green DNA, 72 h; series mostly up to 28.7 µM
Procedure, shortened: as §2

TAB109 = assay: as above; details: P. falciparum in erythrocytes, SYBR Green DNA, 72 h; series mostly up to 28.7 µM
Procedure, shortened: as §2

TAB113 = assay: as above; details: P. falciparum in erythrocytes, SYBR Green DNA, 72 h; series mostly up to 28.7 µM
Procedure, shortened: as §2

TAB165 = assay: as above; details: P. falciparum in erythrocytes, SYBR Green DNA, 72 h; series mostly up to 28.7 µM
Procedure, shortened: as §2

W2 = assay: as above; details: P. falciparum in erythrocytes, SYBR Green DNA, 72 h; series mostly up to 28.7 µM
Procedure, shortened: as §2

CRL-7250 [3] = assay: qHTS assay to identify novel small-molecules to repurpose for Merkel cell carcinoma treatment (AID 1296009); details: MCC and control cell lines, CellTiter-Glo viability, 72 h; at 44.8 µM (top of the series) unless noted
Procedure, shortened: (§3)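 Luminescence from CellTiter-Glo, read 10 min after addition at room temperature, reported viability following a 72 hr, 37 degree celsius treatment with NPC or MIPE compounds in titration; values normalized to plate controls.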

HACAT [4] = assay: as above; details: MCC and control cell lines, CellTiter-Glo viability, 72 h; at 44.8 µM (top of the series) unless noted
Procedure, shortened: as §3

HEK293T = assay: as above; details: MCC and control cell lines, CellTiter-Glo viability, 72 h; at 44.8 µM (top of the series)
Procedure, shortened: as §3
Also: nearly all actives have a fitted effect of over 60% in size.

COc1ccc2[nH]cc(CCN(C(C)C)C(C)C)c2c1
inactive: max response (CRL-7250 [1]) -1.26% | max response (HEK293) -7.74% | max response (HaCat [2]) 1.43% | max response (KB-3-1) -17% | max response (NIH3T3) 1.94%

CN1C(=O)CN=C(c2ccccc2)c2cc([N+](=O)[O-])ccc21
inactive: Potency (N140) | Potency (P93_24) | Potency (P94_40) | Potency (PAD) | Potency (PC15) | Potency (PC26) | Potency (PC49) | Potency (SC27B) | Potency (TAB109) | Potency (TAB113) | Potency (TAB165) | Potency (W2) | outcome (CRL-7250 [1]) | max response (HEK293) -10% | outcome (HaCat [2]) | max response (KB-3-1) 9.64% | outcome (NIH3T3) | outcome (CRL-7250 [3]) | outcome (HACAT [4])

CCNc1nc(Cl)nc(NCC)n1
inactive: Potency (N140) | Potency (P93_24) | Potency (P94_40) | Potency (PAD) | Potency (PC15) | Potency (PC26) | Potency (PC49) | Potency (SC27B) | Potency (TAB109) | Potency (TAB113) | Potency (TAB165) | Potency (W2) | max response (CRL-7250 [1]) -9.95% | max response (HEK293) 1.01% | max response (KB-3-1) -15.4% | max response (NIH3T3) -12.6%

CCOC(=O)NC(C)(C)Cc1ccc(Cl)cc1
inactive: max response (CRL-7250 [1]) -4.28% | outcome (HEK293) | max response (HaCat [2]) 1.84% | max response (KB-3-1) 2.37% | max response (NIH3T3) -3.93% | outcome (HEK293T)

c1ccc2nc(N3CCNCC3)ccc2c1
inactive: Potency (N140) | Potency (P93_24) | Potency (P94_40) | Potency (PAD) | Potency (PC15) | Potency (PC26) | Potency (PC49) | Potency (SC27B) | Potency (TAB109) | Potency (TAB113) | Potency (TAB165) | Potency (W2) | max response (CRL-7250 [1]) -2.05% | max response (HEK293) -18% | max response (HaCat [2]) -23.1% | max response (KB-3-1) -16.3% | max response (NIH3T3) 0.319%

CC[n+]1c(-c2ccccc2)c2cc(N)ccc2c2ccc(N)cc21
active: Potency (N140) 141 nM and 316 nM | Potency (P93_24) 63.1 nM and 158 nM | Potency (P94_40) 70.8 nM and 355 nM | Potency (PAD) 199 nM and 316 nM | Potency (PC15) 251 nM and 891 nM | Potency (PC26) 1.51 µM and 2.13 µM | Potency (PC49) 178 nM and 316 nM | Potency (SC27B) 126 nM and 355 nM | Potency (TAB109) 70.8 nM and 158 nM | Potency (TAB113) 100 nM and 316 nM | Potency (TAB165) 17.8 nM and 224 nM | Potency (W2) 21.3 nM and 37.9 nM | Potency (CRL-7250 [1]) 6.68 µM | Potency (HEK293) 596 nM | Potency (KB-3-1) 8.2 µM and 23.1 µM

Cc1ccc(N=CN(C)C=Nc2ccc(C)cc2C)c(C)c1
inactive: Potency (N140) | Potency (P93_24) | Potency (P94_40) | Potency (PAD) | Potency (PC15) | Potency (PC26) | Potency (PC49) | Potency (SC27B) | Potency (TAB109) | Potency (TAB113) | Potency (TAB165) | Potency (W2) | max response (CRL-7250 [1]) -6.67% | outcome (HEK293) | max response (HaCat [2]) -15.3% | max response (KB-3-1) 1.07% | outcome (NIH3T3) | outcome (HEK293T)

Cc1ccc([N+](=O)[O-])[c]2c1[O][Hg]2
active: Potency (CRL-7250 [1]) 1.5 µM | Potency (HEK293) 1060 nM | Potency (HaCat [2]) 6.68 µM | Potency (NIH3T3) 4.22 µM

CC(Cc1ccccc1)NCCCCl (stereo not given)
inactive: outcome (CRL-7250 [1]) | max response (HEK293) 0.613% | outcome (HaCat [2]) | max response (NIH3T3) 3.33% | outcome (CRL-7250 [3]) | outcome (HACAT [4])

CCC(=O)OC1(c2ccccc2)CCN(C)CC1
inactive: max response (CRL-7250 [1]) -2.3% | max response (HaCat [2]) -5.78% | max response (KB-3-1) 2.4% | max response (NIH3T3) -0.056%

CCC(=O)C(CCN(C)C)(c1ccccc1)c1ccccc1
inactive: max response (CRL-7250 [1]) -11.9% | max response (HEK293) -18.5% | max response (HaCat [2]) -17.8% | max response (NIH3T3) 2.72%

O=C1CN2CCOC2(c2ccccc2Cl)c2cc(Cl)ccc2N1 (stereo not given)
inactive: outcome (CRL-7250 [1]) | max response (HEK293) -3.36% | max response (HaCat [2]) -2.33% | outcome (NIH3T3) | outcome (CRL-7250 [3])

COc1ccc(CN2CCNCC2)c(OC)c1OC
inactive: Potency (N140) | Potency (P93_24) | Potency (P94_40) | Potency (PAD) | Potency (PC15) | Potency (PC49) | Potency (SC27B) | Potency (TAB109) | Potency (TAB113) | Potency (TAB165) | max response (CRL-7250 [1]) 0.0195% | max response (HEK293) -9.25% | outcome (HaCat [2]) | max response (KB-3-1) 5.8% | max response (NIH3T3) 1.76% | outcome (HACAT [4])

Sc1ccccc1Cl
inactive: max response (CRL-7250 [1]) 1.34% | max response (HEK293) -0.79% | max response (HaCat [2]) -3.98% | max response (NIH3T3) 2.05%

COP(=S)(OC)Oc1ccc(Sc2ccc(OP(=S)(OC)OC)cc2)cc1
inactive: Potency (N140) | Potency (P93_24) | Potency (P94_40) | Potency (PAD) | Potency (PC15) | Potency (PC26) | Potency (PC49) | Potency (SC27B) | Potency (TAB109) | Potency (TAB113) | Potency (TAB165) | Potency (W2) | max response (CRL-7250 [1]) -0.305% | max response (HEK293) 3.86% | max response (HaCat [2]) -8.51% | max response (KB-3-1) 1.06% | outcome (NIH3T3)

COc1cc(C[C@@H](C)N)c(OC)cc1C
inactive: max response (CRL-7250 [1]) -47.5% | max response (HEK293) -43.2% | max response (KB-3-1) -10.2% | max response (NIH3T3) -23.9%

CCN1CCCC1CNC(=O)C(O)(c1ccccc1)c1ccccc1 (stereo not given)
inactive: max response (CRL-7250 [1]) -23.4% | outcome (HEK293) | max response (HaCat [2]) -7.18% | outcome (NIH3T3) | outcome (HEK293T)
